# Measured values taken from the antibiotic and cytotoxicity screens of Wong et al. (2023).
# The whole screen tested about 39,000 compounds, of which about 3,300 (8.5%) were called active. The sample holds actives, similar compounds and a random draw of the others, so the mix is not that of the screen.
# System: HepG2
# Test: cytotoxicity call (relative viability < 0.9)
# Conditions: 10 µM
row,SMILES,cytotoxicity call
1,O=C(NC[C@@H](O)CO)c1c(I)c(C(=O)NC[C@@H](O)CO)c(I)c(N(CCO)C(=O)CO)c1I,inactive
2,Cc1ncsc1-c1ccc(CNC(=O)[C@@H]2C[C@@H](O)CN2C(=O)[C@H](C(C)C)N2Cc3ccccc3C2=O)cc1,inactive
3,C[C@@H]1CN([C@H](C)CO)C(=O)c2cccc(NS(=O)(=O)c3ccc(F)cc3)c2O[C@@H]1CN(C)Cc1ccc(-c2ccccc2)cc1,inactive
4,Cc1ccc(S[C@]2(C(=O)NC(C)C)CC(=O)N(Cc3ccccc3Cl)[C@@H]2c2ccc(CO)cc2I)cc1,inactive
5,Cc1ccc(S(=O)(=O)Nc2ccc3c(c2)C(=O)N([C@@H](C)CO)C[C@@H](C)[C@@H](CN(C)Cc2ccc(Cl)c(Cl)c2)OCCCC[C@@H](C)O3)cc1,active
6,COC(=O)c1c(C(=O)OC)c2n(c(=O)c1-c1ccccc1)[C@@H]1c3ccccc3O[C@@](CO)([C@@H]1CO)N2C,inactive
7,C[C@H]1CN([C@@H](C)CO)S(=O)(=O)c2ccc(-c3cncnc3)cc2O[C@H]1CN(C)C(=O)Cc1ccncc1,inactive
8,Cc1noc(C)c1NC(=O)Nc1ccc2c(c1)C(=O)N([C@H](C)CO)C[C@@H](C)[C@H](CN(C)Cc1ccc3c(c1)OCO3)OCCCC[C@H](C)O2,inactive
9,Cc1cn(-c2cc(NC(=O)c3ccc(C)c(Nc4nccc(-c5cnccn5)n4)c3)cc(C(F)(F)F)c2)cn1,inactive
10,COC1C(O)CC(=O)OC(C)CC=CC=CC(OC2CCC(N(C)C)C(C)O2)C(C)CC(CC=O)C1OC1OC(C)C(OC2CC(C)(O)C(O)C(C)O2)C(N(C)C)C1O (stereo unspecified),active
11,CN1CCN(C(=O)C[C@H]2CC[C@H]3[C@@H](COc4ccc(NC(=O)c5cccs5)cc4C(=O)N3C)O2)CC1,inactive
12,COc1ccc(NC(=O)N(C)C[C@H]2OCCCC[C@H](C)Oc3ccc(NC(=O)C4CCCCC4)cc3C(=O)N([C@@H](C)CO)C[C@@H]2C)cc1,inactive
13,Cc1ccc(S(=O)(=O)N(C)C[C@@H]2Oc3ccc(NC(=O)Nc4cccc5ccccc45)cc3CC(=O)N([C@H](C)CO)C[C@@H]2C)cc1,active
14,Cn1ccc(C(=O)N2CCC3(CCOC[C@@H]3NS(C)(=O)=O)CC2)n1,inactive
15,CCc1nc2c(C)cc(N3CCN(CC(=O)N4CC(O)C4)CC3)cn2c1N(C)c1nc(-c2ccc(F)cc2)c(C#N)s1,active
16,C[C@H](CO)N1C[C@H](C)[C@H](CN(C)C(=O)Nc2ccccc2)Oc2ccc(NC(=O)C3CC3)cc2CC1=O,inactive
17,CC(C)NC(=O)N(C)C[C@H]1Oc2ccc(NC(=O)Cn3cnnn3)cc2CC(=O)N([C@H](C)CO)C[C@H]1C,inactive
18,C[C@H](CO)N1C[C@H](C)[C@H](CN(C)CC2CCCCC2)OCCCC[C@H](C)Oc2ccc(NC(=O)Nc3ccc4c(c3)OCO4)cc2C1=O,active
19,C[C@H]1O[C@@H](O[C@H]2CC[C@@]3(C)[C@@H](CC[C@@]4(C)[C@@H]3CC=C3[C@H]5C[C@](C)(C(=O)O)CC[C@]5(C(=O)O[C@H]5O[C@@H](CO)[C@@H](O)[C@@H](O)[C@@H]5O)CC[C@@]34C)[C@@]2(C)CO)[C@@H](O)[C@@H](O[C@H]2O[C@@H](CO)[C@@H](O)[C@@H](O)[C@@H]2O)[C@@H]1O,inactive
20,CCOc1ccc(Cc2nccc3cc(OCC)c(OCC)cc23)cc1OCC.Cl,active
21,Cc1ccccc1-c1ccc2c(c1)O[C@@H](CN(C)C(=O)Nc1ccc(C(F)(F)F)cc1)[C@@H](C)CN([C@@H](C)CO)S2(=O)=O,inactive
22,COc1cccc(CNC(=O)C[C@@H]2C=C[C@H](NC(=O)C3CCOCC3)[C@@H](CO)O2)c1,inactive
23,C[C@H](CO)N1C[C@H](C)[C@H](CN(C)C(=O)Nc2ccc(F)cc2)Oc2ccc(NC(=O)Nc3ccc(C(F)(F)F)cc3)cc2CC1=O,inactive
24,C=CCc1ccccc1OCC(O)CNC(C)C.Cl (stereo unspecified),active
25,C[C@@H]1O[C@@H](Oc2c(-c3cc(O)c(O)c(O)c3)oc3cc(O)cc(O)c3c2=O)[C@H](O)[C@H](O)[C@H]1O,inactive
26,C[C@@H]1CN([C@@H](C)CO)C(=O)c2cccc(NC(=O)Nc3ccc4c(c3)OCO4)c2O[C@@H]1CN(C)Cc1ccc(Oc2ccccc2)cc1,inactive

row,SMILES,cytotoxicity call
1,C[C@H]1CN([C@@H](C)CO)C(=O)Cc2cc(NC(=O)Nc3ccc(C(F)(F)F)cc3)ccc2O[C@@H]1CN(C)Cc1ccc(C(=O)O)cc1,inactive
2,NCc1ccno1,inactive
3,Cc1noc(C)c1NC(=O)Nc1ccc2c(c1)C(=O)N([C@@H](C)CO)C[C@@H](C)[C@H](CN(C)CC1CC1)OCCCC[C@H](C)O2,inactive
4,C[C@@H]1CCCCO[C@@H](CN(C)C(=O)CCC(F)(F)F)[C@@H](C)CN([C@H](C)CO)C(=O)c2cc(NC(=O)Nc3ccc(F)cc3)ccc2O1,inactive
5,Cc1ccc(S(=O)(=O)N(C)C[C@H]2Oc3cc(C#Cc4ccccc4)ccc3S(=O)(=O)N([C@@H](C)CO)C[C@@H]2C)cc1,inactive
6,CO[C@H]1CN(C)C(=O)c2cc(NC(=O)CC(F)(F)F)ccc2OC[C@H](C)N(C(=O)C2CCOCC2)C[C@@H]1C,inactive
7,C[C@@H]1CCCCO[C@@H](CN(C)S(=O)(=O)c2cccs2)[C@H](C)CN([C@H](C)CO)C(=O)c2cc(NS(=O)(=O)c3ccc(Cl)cc3)ccc2O1,active
8,C[C@H](CO)N1C[C@H](C)[C@@H](CN(C)S(=O)(=O)c2ccc(F)cc2)OCCCC[C@H](C)Oc2ccc(NS(=O)(=O)c3ccc(Cl)cc3)cc2C1=O,inactive
9,CN(C)C(=O)c1ccc(-c2ccc3n(c2=O)C[C@@H]2[C@@H](CO)[C@H](C(=O)NCCc4ccccc4)N[C@H]32)cc1,inactive
10,COc1ccccc1C#Cc1cnc2c(c1)C(=O)N([C@H](C)CO)C[C@@H](C)[C@H](CN(C)C(=O)CC1CC1)O2,inactive
11,C[C@@H]1CCCCO[C@H](CN(C)Cc2ccccc2)[C@@H](C)CN([C@@H](C)CO)C(=O)c2cc(NC(=O)Nc3cccc4ccccc34)ccc2O1,active
12,C[C@H]1CCCCO[C@@H](CN(C)S(=O)(=O)c2ccccc2)[C@@H](C)CN([C@@H](C)CO)C(=O)c2cc(NC(=O)NC3CCCCC3)ccc2O1,inactive
13,CC(C)CC#Cc1cnc2c(c1)C(=O)N([C@@H](C)CO)C[C@@H](C)[C@@H](CN(C)C(=O)c1ccc3c(c1)OCO3)O2,inactive
14,C[C@H](NC(=O)[C@@H]1CCCC[C@H]1C(=O)O)c1ccccc1.C[C@H](NC(=O)[C@H]1CCCC[C@H]1C(=O)O)c1ccccc1,inactive
15,COc1ccc2c3c([nH]c2c1)[C@@H](CO)N(C[C@]13CCN(CC1)C(=O)Nc1ccccc1)C(=O)Nc1ccc(cc1)F,inactive
16,N=C(N)NCCC[C@@H]1NC(=O)[C@@H](N)CSSC[C@@H](C(=O)O)NC(=O)[C@H](CC(=O)O)NC(=O)[C@@H]2CCCN2C(=O)CNC(=O)[C@H](CCCCN)NC(=O)[C@H](CC(=O)O)NC(=O)CNC1=O,inactive
17,O=C(O)CCCN1C(=O)CSC1=S,inactive
18,Cc1[nH]c2ncnn2c(=O)c1NS(C)(=O)=O,inactive
19,C[C@H](CO)N1C[C@H](C)[C@@H](CN(C)Cc2ccc3c(c2)OCO3)OCCCC[C@H](C)Oc2ccc(NS(=O)(=O)c3ccc(Cl)cc3)cc2C1=O,inactive
20,CN1CCCN=C1C=Cc1cccs1.O=C(O)c1cc2ccccc2c(Cc2c(O)c(C(=O)O)cc3ccccc23)c1O,inactive
21,C[C@@H]1CCCCO[C@H](CN(C)Cc2ccc3c(c2)OCO3)[C@@H](C)CN([C@@H](C)CO)C(=O)c2cc(NC(=O)Nc3ccc(C(F)(F)F)cc3)ccc2O1,active
22,C[C@@H]1CN([C@@H](C)CO)C(=O)c2c(c3ccccc3n2C)-c2ccccc2CO[C@H]1CN(C)C(=O)CCC(F)(F)F,inactive
23,COc1ccc(CN(C)C[C@@H]2OCCCC[C@@H](C)Oc3ccc(NS(=O)(=O)c4ccc(OC)cc4)cc3C(=O)N([C@H](C)CO)C[C@H]2C)cc1,inactive
24,C[C@@H]1NC(=O)[C@@H](N)CNC(=O)[C@H]([C@H]2CCN=C(N)N2)NC(=O)/C(=C\NC(N)=O)NC(=O)[C@H](CNC(=O)C[C@@H](N)CCCN)NC1=O,inactive
25,C=C1C(CO)C(O)CC1n1cnc2c(=O)[nH]c(N)nc21.O (stereo unspecified),active
